This passage reports growth results from PubChem BioAssay (NCI).

Assay in all cases: NCI-60 one-dose screen, 48 h (100 = growth as untreated, 0 = no growth, -100 = all killed)
Common to all, as to settings: 10 µM unless noted

In test [1] the test system is HCT-15 colon.
In test [2] the test system is HT29 colon.
For test [3], the system named is SNB-75 CNS.
Test [4] deals with SNB-19 CNS.
For test [5], the system named is U251 CNS.
Test [6] concerns PC-3 prostate.
The subject of test [7] is SK-MEL-5 melanoma.
Test [8] deals with UACC-62 melanoma.
In test [9] the test system is LOX IMVI melanoma.
Test [10] concerns SK-MEL-28 melanoma.
For test [11], the system named is SK-MEL-2 melanoma.
Test [12] concerns EKVX NSCLC.
The test system of test [13] is SN12C renal.
For test [14], the system named is UO-31 renal.
The test system of test [15] is TK-10 renal.
Test [16] relates to ACHN renal.
For test [17], the system named is CAKI-1 renal.
In test [18] the test system is A498 renal.
The subject of test [19] is CCRF-CEM leukemia.
The subject of test [20] is MOLT-4 leukemia.

The panel holds about 83,000 compounds, 20% with a hit somewhere; the sample as a whole holds those more often.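 Cells were grown in 96-well plates and exposed to the test compound at a single concentration for 48 hours; results are reported as percent growth, with values below 10 considered active.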 Values without a mark were called inactive. Active and inactive are the calls of the source.

As for `COC1=CC(=O)C(OC)=C(O)C1=O`, the growth in [1] is 97.7%; in [2], 106%; in test [3], 77%; in test [4] it was 101%; in test [5], 101%; in [6], 97.2%. Further, the growth was 97.8% in [7]; 96.1% in test [8]; 99.6% in test [9]; 102% in test [10]; 105% in test [11]; 98.1% in test [12]. Further, the growth in test [13] is 98.2%; in [14], 93.1%; in test [15] it was 105%; in test [16], 98.2%; in [17], 93.9%; in test [18] it was 106%. The growth in [19] is 108%; in [20] it was 107%.
Take `N=C(N)SCc1c2ccccc2c(CSC(=N)N)c2ccccc12`: the growth was 93.9% in test [1]; 65.9% in [2]; 89.5% in [3]; 111% in test [4]; 61.1% in test [5]; 61.8% in test [6]. The growth is 68.9% in test [7]; 72.9% in test [8]; 55.7% in test [9]; 99% in test [10]; 79.2% in [11]; 76.5% in test [12]. Further, the growth in test [13] is 53.7%; in test [14], 80.8%; in test [15] it was 98.5%; in test [16], 51.2%; in [17], 61.7%; in test [18], 89.9%. For the same compound, the growth in test [20] was -5.95% (active).
In the case of `Cc1n(Cc2ccc3ccccc3c2)c(Cl)c(Cl)[n+]1Cc1ccc2ccccc2c1`, the growth in test [1] is 92.5%; in test [2], 19.2%; in test [3] it was -1.79% (active); in [4] it was 23.3%; in test [5], 19.8%; in test [6], 12.2%. For the same compound, the growth is -79.4% (active) in test [7]; -40.3% (active) in test [8]; 27.8% in [9]; 26.6% in test [10]; 25.5% in test [11]; 51.1% in [12]. Besides, the growth is 30.7% in test [13]; 72.1% in [14]; 52.5% in test [15]; 80.8% in test [16]; 29.2% in test [17]; 40.3% in test [18]. In addition, the growth in test [20] was 25.4%.
`CC/C(=C(/c1ccc(O)cc1)c1ccc(OCCN2CCCCCC2)cc1)c1ccc(Cl)cc1`: the growth was 31.5% in test [1]; 14.2% in test [2]; 88.7% in test [3]; 80.2% in test [4]; 50.7% in [5]; 27.8% in test [6]. The growth in test [7] is 67%; in test [8] it was 83.2%; in test [9], 67.7%; in [10] it was 58.5%; in [11], 96.5%; in test [12] it was 91.9%. Further, the growth is 74.5% in test [13]; 65.7% in test [14]; 91.6% in test [15]; 99.9% in [16]; 95.8% in test [17]; 97.7% in [18]. For the same compound, the growth in test [19] is 20.7%; in test [20], 17%.
Take `Cc1nc2sc(C(=O)Nc3cccc(Cl)c3C)c(N)c2cc1C(O)c1ccccc1` (stereo not given): the growth in test [1] is 12.3%; in test [2], 11.8%; in test [3], 59.3%; in test [4] it was 34.7%; in test [5], 9.59% (active); in test [6] it was 19.6%. Further, the growth in test [7] was -37.5% (active); in [8], 21.4%; in test [9] it was 20.5%; in test [10] it was 53.9%; in test [11], 38.9%; in test [12], 41.6%. The growth in [13] was 9.22% (active); in test [14], 40.6%; in [15] it was 49.7%; in test [16] it was 22.5%; in test [17], 30.9%; in [18] it was -11.6% (active). The growth in [20] is 13%.
Turning to `C=C(C)[C@@H]1CC[C@]2(C)[C@H](CC(=O)N[C@H]3[C@@H]4C[C@](C)(C(=O)OC)CC[C@]4(C)CC[C@]32C)[C@@]1(C)CCC#N`, the growth in test [1] is 68.6%; in [2] it was 70.9%; in test [3], 96.5%; in test [4], 89%; in test [5], 79.9%; in [6], 42.9%. The growth was 49.7% in [7]; 68.3% in [8]; 96.9% in test [9]; 104% in [10]; 95.3% in test [11]; 93.2% in test [12]. In addition, the growth in test [13] is 79.4%; in test [14] it was 75.7%; in test [15] it was 104%; in [16] it was 88%; in [17] it was 79.2%; in test [18], 101%. In test [20], the growth was 42.7%.
As for `Clc1ccc(Nc2nc(Nc3ccc(Cl)cc3)nc(Nc3ccc(-c4cc(-c5cccc(Cl)c5)on4)cc3)n2)cc1`, the growth is 89.8% in [1]; 105% in test [2]; 99.4% in test [3]; 101% in test [4]; 79% in [5]; 86.7% in [6]. Moreover, the growth in test [7] is 88%; in [8], 105%; in test [9] it was 79.4%; in [10], 108%; in [11], 72.9%; in [12], 82.9%. The growth in test [13] is 94.4%; in test [14] it was 90.1%; in test [15] it was 155%; in [16], 86.4%; in test [17], 85.4%; in test [18] it was 99.9%. In addition, the growth in test [20] is 7.82% (active).
